In PubChem BioAssay (NCI):
This is part of a sample that, as a whole, favours compounds with a hit. Of some 79,000 tested, about 15% had one in any assay. Calls of active or inactive are those of the source. Rule as the data show it: active = growth inhibition above about 70%; inactive = the rest.

Columns and labels:
[1] = NCI Yeast Anticancer Drug Screen. Data for the rad50 strain (AID 155);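 also: 0% = growth of vehicle-only cultures of the same strain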; conditions: S. cerevisiae rad50 strain growth inhibition, hits give high values
Method in brief: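 Vehicle-treated cultures provide the reference for the growth inhibition reported for compound-exposed, repair-deficient yeast.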

[2] = NCI Yeast Anticancer Drug Screen. Data for the mec2-1 strain (AID 157); conditions: S. cerevisiae mec2-1 strain, hits give high values
Method in brief: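 Yeast mec2-1 mutant treated with compound. Readout: growth inhibition vs vehicle controls.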

[3] = NCI Yeast Anticancer Drug Screen. Data for the sgs1 mgt1 strain (AID 161);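 also: 0% = growth of cultures given vehicle only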; conditions: S. cerevisiae sgs1 mgt1 strain, hits give high values
Method in brief: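 Test agents were incubated with a DNA-repair-mutant yeast strain. Growth was then read and compared against vehicle-treated controls.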

[4] = NCI Yeast Anticancer Drug Screen. Data for the cln2 rad14 strain (AID 165);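 also: 0% = growth equal to vehicle treated cultures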; conditions: S. cerevisiae cln2 rad14 strain, hits give high values
Method in brief: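 cln2 rad14 yeast strain; compound exposure; growth inhibition read vs vehicle controls.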

[5] = NCI Yeast Anticancer Drug Screen. Data for the bub3 strain (AID 167); conditions: S. cerevisiae bub3 mutant strain, hits give high values
Method in brief: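 Mutant yeast screening strain plus compound; vehicle-treated cultures serve as the 0% inhibition reference.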

[6] = NCI Yeast Anticancer Drug Screen. Data for the mlh1 rad18 strain (AID 175); conditions: S. cerevisiae mlh1 rad18 strain growth inhibition, hits give high values
Method in brief: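 Yeast w/ defined DNA-repair lesions; compound exposure; growth vs vehicle controls → % inhibition.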

[7] = at 5.0 µM (retest, dose inferred, filed as 0.5)
[8] = at 50.0 µM (retest, dose inferred, filed as 5.0)

Measured: growth inhibition

Cc1cnc(Sc2c([N+](=O)[O-])ncn2C)nc1
inactive: [1]; [7] 3% | [1]; [8] 8% | [2]; [7] 6% | [2]; [8] 7% | [3]; [7] 3% | [3]; [8] 9% | [3]; at 50.0 µM 63.7% | [4]; [7] 0% | [4]; [8] 7% | [4]; at 50.0 µM 41.5% | [5]; [7] 1% | [5]; [8] 4% | [6]; [7] -1% | [6]; [8] 3%
active: [1]; at 50.0 µM 71.8% | [2]; at 50.0 µM 98.2% | [5]; at 50.0 µM 99.5% | [6]; at 50.0 µM 80.1%

O=[N+]([O-])c1cc(CNCCO)c(O)c2ncccc12
active: [1]; [7] 99% | [1]; [8] 99% | [1]; at 50.0 µM 98.7% | [2]; [7] 100% | [2]; [8] 99% | [2]; at 50.0 µM 99.3% | [3]; [7] 99% | [3]; [8] 99% | [3]; at 50.0 µM 99.2% | [4]; [7] 95% | [4]; [8] 98% | [4]; at 50.0 µM 97.9% | [5]; [7] 99% | [5]; [8] 99% | [5]; at 50.0 µM 99% | [6]; [7] 99% | [6]; [8] 99% | [6]; at 50.0 µM 98.8%

O=C1C(=O)c2ccccc2C=C1Br
active: [1]; [8] 99% | [1]; at 50.0 µM 99% | [2]; [7] 91% | [2]; [8] 99% | [2]; at 50.0 µM 99.2% | [3]; [7] 75% | [3]; [8] 99% | [3]; at 50.0 µM 99.2% | [4]; [8] 99% | [4]; at 50.0 µM 98.2% | [5]; [7] 93% | [5]; [8] 99% | [5]; at 50.0 µM 98.7% | [6]; [7] 85% | [6]; [8] 99% | [6]; at 50.0 µM 98.8%
inactive: [1]; [7] 50% | [4]; [7] 67%

O=C(OCCCN1CCCC1)C(c1ccccc1)C1CCCCC1 (stereo not given)
inactive: [1]; [7] 20% | [1]; [8] 67% | [1]; at 50.0 µM 63.8% | [2]; [7] 9% | [2]; at 50.0 µM 52.4% | [3]; [7] 23% | [4]; [7] 13% | [5]; [7] 33% | [5]; at 50.0 µM 54.4% | [6]; [7] 42%
active: [2]; [8] 87% | [3]; [8] 91% | [3]; at 50.0 µM 85.9% | [4]; [8] 81% | [4]; at 50.0 µM 79.8% | [5]; [8] 91% | [6]; [8] 95% | [6]; at 50.0 µM 80.2%

CC(=O)OC1=CC2=CCC3C(CCC4(C)C(C(C)=O)CCC34)C2(C)CC1 (stereo not given)
inactive: [1]; [7] -12% | [1]; [8] 0% | [1]; at 50.0 µM -5.65% | [2]; [7] -6% | [2]; [8] 7% | [2]; at 50.0 µM 10.9% | [3]; [7] -6% | [3]; [8] 8% | [3]; at 50.0 µM 7.35% | [4]; [7] -6% | [4]; [8] -13% | [4]; at 50.0 µM 39.8% | [5]; [7] -11% | [5]; [8] -14% | [5]; at 50.0 µM -1.15% | [6]; [7] -4% | [6]; [8] -11% | [6]; at 50.0 µM 11.3%

COC(=O)/C(Br)=C(\Br)c1ccccc1
inactive: [1]; [7] 6% | [1]; [8] 13% | [1]; at 50.0 µM -11.4% | [2]; [7] 6% | [2]; [8] 6% | [2]; at 50.0 µM 24.1% | [3]; [7] 14% | [3]; [8] -6% | [3]; at 50.0 µM 36.7% | [4]; [7] 2% | [4]; [8] 6% | [4]; at 50.0 µM -18.6% | [5]; [7] 0% | [5]; [8] 21% | [5]; at 50.0 µM 52.8% | [6]; [7] 22% | [6]; [8] 40% | [6]; at 50.0 µM 21.7%

Cc1ccc(CN2CC(=O)N3Cc4ccccc4CN3C(=O)C2)cc1
inactive: [1]; [7] -1% | [1]; [8] -3% | [1]; at 50.0 µM -3.95% | [2]; [7] -6% | [2]; [8] -15% | [2]; at 50.0 µM 6.6% | [3]; [7] 4% | [3]; [8] 4% | [3]; at 50.0 µM 10.4% | [4]; [7] 0% | [4]; [8] -3% | [4]; at 50.0 µM -8.8% | [5]; [7] 5% | [5]; [8] 30% | [6]; [7] -5% | [6]; [8] -2% | [6]; at 50.0 µM -20.2%
active: [5]; at 50.0 µM 83.4%

COc1cc(C2c3cc4c(cc3OC3(O)C=C(C)OC(=O)C23)OCO4)cc(OC)c1OC (stereo not given)
inactive: [1]; [7] 5% | [1]; [8] -5% | [1]; at 50.0 µM 12.1% | [2]; [7] 4% | [2]; [8] -4% | [2]; at 50.0 µM 30% | [3]; [7] 0% | [3]; [8] -22% | [3]; at 50.0 µM 13.4% | [4]; [7] 0% | [4]; [8] 5% | [4]; at 50.0 µM 9.5% | [5]; [7] -1% | [5]; [8] -3% | [6]; [7] 1% | [6]; [8] -10% | [6]; at 50.0 µM 29.9%
active: [5]; at 50.0 µM 92.3%

CC1=CC(=O)CC(c2ccccc2)C1 (stereo not given)
inactive: [1]; [7] 43% | [2]; [7] 30% | [3]; [7] 22% | [4]; [7] 11% | [5]; [7] 31% | [6]; [7] 55%
active: [1]; [8] 98% | [1]; at 50.0 µM 97.6% | [2]; [8] 99% | [2]; at 50.0 µM 98.3% | [3]; [8] 99% | [3]; at 50.0 µM 98.7% | [4]; [8] 97% | [4]; at 50.0 µM 92.5% | [5]; [8] 99% | [5]; at 50.0 µM 98.7% | [6]; [8] 99% | [6]; at 50.0 µM 98.3%

COc1ccc2c(c1)CC1c3c(ccc(OC)c3O)CC2N1C (stereo not given)
inactive: [1]; [7] -15% | [1]; [8] 56% | [2]; [7] -44% | [2]; [8] 37% | [3]; [7] -6% | [3]; [8] 59% | [4]; [7] -24% | [4]; [8] 52% | [5]; [7] -4% | [6]; [7] -55% | [6]; [8] 61%
active: [1]; at 50.0 µM 86.7% | [2]; at 50.0 µM 91.3% | [3]; at 50.0 µM 93.7% | [4]; at 50.0 µM 92.5% | [5]; [8] 75% | [5]; at 50.0 µM 92% | [6]; at 50.0 µM 89.5%
